Test systems include BMPR1A; BMPR1B; BMPR2; BMX; BRAF; BRSK1; BRSK2; BTK; BUB1.
Details in all cases: concentration: 1 μM, replicates: in singlicate; n = 1
For another assay, the system named is T1, BRK.
T1 construct: gene PTK6

8 compounds from PMC5540273 (PLoS ONE, 2017) can be followed below.
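Note: KINOMEscan kinase panel screen.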

Regarding `Cc1cccc(-c2cc(Nc3ccncc3)c3ccccc3n2)n1` [GSK223675], the “%Inh” value came out at 0% with BMPR1A; 0% in the assay on BMPR1B; 0% in the assay with BMPR2; 1% with BMX; 0% with BRAF; 0% with BRK. The “%Inh” value in the assay on BRSK1, in the assay on BRSK2, in the assay with BTK and in the assay with BUB1 was 0% in each case.

Regarding `CN1C(=O)C(Nc2ccc(Cl)c(C(=O)O)c2)=C(c2ccc(Cl)cc2)C1=O` [SB-404290], the “%Inh” value in the assay with BMPR1A was determined as 4%; in the assay with BMPR1B, 0%; in the assay with BMPR2 it was 25%; in the assay on BMX, 0%; in the assay on BRAF it was 0%; in the assay on BRK, 0%. For the same compound, the “%Inh” value in the assay with BRSK1, in the assay on BRSK2, in the assay on BTK and in the assay on BUB1 was 0% in each case.

`Cc1cc(NCC(c2ccccc2)c2ccccc2)nc(NCc2ccc(C(F)(F)F)cc2)n1` [GW497681]: the “%Inh” value in the assay with BMPR1A stood at 0%; in the assay with BMPR1B, 0%; in the assay on BMPR2, 14%; in the assay with BMX it was 18%; with BRAF, 0%; in the assay with BRK it was 2%. Also, the “%Inh” value was determined as 0% in the assay with BRSK1, 0% with BRSK2, 0% with BTK and 35% with BUB1.

With `CCn1c(-c2cccnc2O)nc2cnccc21` [SB-736715], the “%Inh” value with BMPR1A, in the assay on BMPR1B, with BMPR2, in the assay with BMX, with BRAF and with BRK was 0% in each case. For the same compound, the “%Inh” value in the assay on BRSK1 is 0%; in the assay with BRSK2 it was 0%; in the assay with BTK, 0%; in the assay on BUB1, 6%.

Regarding `COc1ccc(C2=C(Nc3cccc(C(=O)O)c3)C(=O)NC2=O)cc1` [SB-390765], the “%Inh” value worked out at 13% in the assay on BMPR1A; 4% in the assay with BMPR1B; 0% in the assay on BMPR2; 17% in the assay on BMX; 9% with BRAF; 0% in the assay with BRK. In addition, the “%Inh” value in the assay with BRSK1, in the assay with BRSK2, in the assay on BTK and in the assay with BUB1 was 0% each time.

On to `Cc1cccc(-c2nc(C)cc(Nc3ccncc3)n2)n1` [GSK257997], for which the “%Inh” value came out at 14% with BMPR1A; 0% in the assay with BMPR1B; 2% in the assay with BMPR2; 27% in the assay on BMX; 0% with BRAF; 2% in the assay with BRK. In addition, the “%Inh” value is on record as 0% with BRSK1, 0% in the assay on BRSK2, 0% in the assay on BTK and 9% in the assay on BUB1.

On to `COc1ccc2nc(-c3cccc(C)n3)nc(Nc3ccncc3)c2c1` [GSK204919], for which the “%Inh” value was 0% in the assay with BMPR1A; 0% in the assay on BMPR1B; 0% in the assay on BMPR2; 27% in the assay on BMX; 0% with BRAF; 8% with BRK. For the same compound, the “%Inh” value with BRSK1 is on record as 4%; with BRSK2, 0%; with BTK, 0%; with BUB1, 38%.

Regarding `Cn1ccc2ncnc(Oc3ccc(Nc4nc5ccccc5[nH]4)cc3)c21`, the “%Inh” value in the assay on BMPR1A, in the assay on BMPR1B, in the assay on BMPR2, in the assay with BMX, in the assay on BRAF and with BRK was 0% each time. Besides, the “%Inh” value in the assay on BRSK1 is listed as 0%; with BRSK2, 2%; in the assay with BTK it was 0%; in the assay with BUB1, 0%.
